Data on 13 molecules can be found in PubChem BioAssay (NCATS).

Records with an inconclusive call do not appear. Calls of active or inactive are those of the source. Calls come from the whole dose curve; as a rule, active = well fitted inhibition curve with a large enough effect; inconclusive = small, poorly fitted or top-dose-only effect, or effect the other way; inactive = flat fitted curve, though single readings scatter.

Sequence of D(1A) dopamine receptor (Homo sapiens) (P21728 whole entry, looked up): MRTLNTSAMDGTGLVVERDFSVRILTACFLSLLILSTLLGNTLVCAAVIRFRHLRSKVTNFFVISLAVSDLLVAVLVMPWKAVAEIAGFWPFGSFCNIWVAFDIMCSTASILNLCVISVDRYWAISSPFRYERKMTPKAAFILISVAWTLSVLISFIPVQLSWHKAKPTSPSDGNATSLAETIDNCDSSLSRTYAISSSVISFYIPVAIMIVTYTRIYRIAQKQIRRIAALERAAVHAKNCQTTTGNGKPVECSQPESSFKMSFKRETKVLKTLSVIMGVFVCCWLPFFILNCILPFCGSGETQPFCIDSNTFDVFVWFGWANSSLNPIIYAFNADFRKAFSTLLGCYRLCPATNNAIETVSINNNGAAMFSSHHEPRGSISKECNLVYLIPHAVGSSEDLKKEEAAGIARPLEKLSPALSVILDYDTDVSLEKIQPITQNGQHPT

The assay addresses D(1A) dopamine receptor (Homo sapiens) (UniProt P21728). As to the kind of experiment: HTS Assay for Allosteric Agonists of the Human D1 Dopamine Receptor: Primary Screen for Antagonists (AID 488983). Note: nearly all actives have a fitted effect of over 65% in size. The following applies: D1 receptor cell assay, antagonist mode, qHTS titration; series mostly up to 41.8 µM. The text has this: Dopamine receptors (DARs) are involved in the etiology and/or therapy of a number of neuropsychiatric and endocrine disorders. For instance, all receptor-based antiparkinsonian drugs work via stimulating the […] DAR subtype whereas all FDA-approved antipsychotic agents are antagonists of this receptor. […] There are three different types of allosteric modulators that we are seeking, two of which will stimulate or augment receptor signaling, allosteric agonists and potentiators, while the third, allosteric antagonists, will attenuate receptor signaling. The present primary screening assay measures compound agonism by tracking calcium flux in a […], inducible Hek293 Trex D1 cell line.
Freshly passaged cells are plated in 1536 well black, clear bottom plates at a density of 4000 cells/well in 3 ul of complete media containing 1x tetracycline inducer. After an overnight incubation at 30 C in 5% CO2, cells are loaded with 2 ul of the no wash Calcium Assay Kit (ABD Bioquest) and incubated at room temperature for 30 to 90 minutes. A 10 cycle (1 second/cycle) baseline measurement is taken and then the FDSS online 1536 pintool delivers 23 nl of compound library (as well as dopamine controls) to the plate. The plate is measured for kinetically at 1 cycle/sec for 180 seconds and is considered to be the agonist portion of the assay (eg, compounds which activate a positive calcium response during this portion are flagged as potential agonists). Following the 180 second read, 1 ul of an EC80 of dopamine is delivered by an onboard pipette head. Measurements are taken kinetically for an additional 180 seconds.
Background: Quantitative high-throughput screening tests each substance at several concentrations.
For `NCCc1ccc(O)cc1`, the call was inactive.

On to `CC(C)N(CCC(C(N)=O)(c1ccccc1)c1ccccn1)C(C)C` (stereo not drawn), for which the molecule was called inactive.

Turning to `C=C(C)[C@H]1CN[C@H](C(=O)O)[C@H]1CC(=O)O`, the outcome was inactive. On to `CCCCC/C=C\C/C=C\C/C=C\C/C=C\CCCC(=O)NCC(=O)O`, for which the call was inactive. As to `O=C(O)CCCc1ccc(N(CCCl)CCCl)cc1`, the molecule was called inactive. For `O=P1(N(CCCl)CCCl)NCCCO1` (stereo not drawn), the molecule was called inactive.

For `Cc1ncsc1CCCl`, the molecule was classed as inactive. In the case of `CC(C)(C)NCC(O)c1ccccc1Cl` (stereo not drawn), the call was inactive. As to `CC(NC(C)(C)C)C(=O)c1cccc(Cl)c1` (stereo not drawn), the molecule was called inactive. Consider `CN1C(=O)CCS(=O)(=O)C1c1ccc(Cl)cc1` (stereo not drawn), for which the outcome was inactive. For the molecule `COc1ccc2c(c1OC)C(=O)O[C@H]2[C@@H]1c2cc3c(cc2CCN1C)OCO3`, the result was inactive. On to `CCC1(c2ccc(N)cc2)CCC(=O)NC1=O` (stereo not drawn), for which the molecule was called inactive. For `O=c1[nH]oc2c1CCNC2` the value was “inactive”.
